Experimental findings from PubChem BioAssay (NCI) are described below.

The panel holds about 83,000 compounds, 20% with a hit somewhere; the sample as a whole holds those more often.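 Testing used 96-well plates and a 48-hour single-concentration exposure. Example: -40 means 40% of the starting cells died.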 Unmarked numbers belong to inactive results. Calls of active or inactive are those of the source. The calls were made as follows: active = growth percent below 10; inactive = the rest.

What all share (assay): NCI-60 one-dose screen, 48 h (100 = growth as untreated, 0 = no growth, -100 = all killed)
One test has as its system SK-MEL-2 melanoma. The settings on record: 10 µM unless noted.
The test system of a further test is EKVX NSCLC. As to conditions: 10 µM unless noted.
A further test concerns SN12C renal. As to conditions: 10 µM unless noted.
In the next test the test system is UO-31 renal. As to conditions: 10 µM unless noted.
The next test has as its system TK-10 renal. The settings on record: 10 µM unless noted.
The next test deals with ACHN renal. As to conditions: 10 µM unless noted.
A further test concerns CAKI-1 renal. As to conditions: 10 µM unless noted.
In another test the test system is A498 renal. The settings on record: 10 µM unless noted.
In another test the test system is CCRF-CEM leukemia. The settings on record: 10 µM unless noted.
The subject of a further test is MOLT-4 leukemia. The settings on record: 10 µM unless noted.
A further test has as its system SR leukemia. As to conditions: 10 µM unless noted.
The test system of another test is RPMI-8226 leukemia. The settings on record: 10 µM unless noted.
The next test has as its system OVCAR-8 ovarian. As to conditions: 10 µM unless noted.
The subject of the next test is OVCAR-5 ovarian. The settings on record: 10 µM unless noted.
Another test deals with OVCAR-4 ovarian. As to conditions: 10 µM.
Another test concerns SK-OV-3 ovarian. The settings on record: 10 µM unless noted.
In the next test the test system is IGROV1 ovarian. As to conditions: 10 µM unless noted.
The subject of a further test is OVCAR-3 ovarian. The settings on record: 10 µM unless noted.
The test system of another test is HS 578T breast. The settings on record: 10 µM unless noted.
In another test the test system is NCI/ADR-RES ovarian. The settings on record: 10 µM unless noted.

With `CCOC(=O)/C(C#N)=C(\C)CCc1ccccc1`, the growth was 106% in the test on SK-MEL-2 melanoma; 105% in the test with EKVX NSCLC; 118% in the test on SN12C renal; 99.6% in the test with UO-31 renal; 140% in the test on TK-10 renal; 101% with ACHN renal. For the same molecule, the growth was 80.9% with CAKI-1 renal; 77.9% in the test on A498 renal; 102% in the test with CCRF-CEM leukemia; 153% with MOLT-4 leukemia; 153% in the test with SR leukemia; 61.1% in the test on RPMI-8226 leukemia. The growth was 103% in the test with OVCAR-8 ovarian; 108% in the test on OVCAR-5 ovarian; 58.9% in the test on OVCAR-4 ovarian; 125% with SK-OV-3 ovarian; 81.2% in the test on IGROV1 ovarian; 118% in the test with OVCAR-3 ovarian. Moreover, the growth is 98.7% in the test with HS 578T breast and 98.8% in the test on NCI/ADR-RES ovarian.

Regarding `O=C(Nc1ccc(Cl)c(C(F)(F)F)c1)Nc1ccc(-c2cccnc2)cc1N1CCC(CO)CC1`, the growth with SK-MEL-2 melanoma was -10.3% (active); with EKVX NSCLC, 37.2%; in the test with SN12C renal, 31%; in the test on UO-31 renal, 21.9%; with TK-10 renal, 22.2%; in the test with ACHN renal, 17.3%. The growth is 34.3% in the test on CAKI-1 renal; 14.3% in the test on A498 renal; 9.72% (active) in the test with CCRF-CEM leukemia; 4.83% (active) with MOLT-4 leukemia; 2.35% (active) in the test with SR leukemia; 12.1% in the test on RPMI-8226 leukemia. Further, the growth in the test on OVCAR-8 ovarian was 26.8%; with OVCAR-5 ovarian, 39.4%; with OVCAR-4 ovarian, 43.8%; in the test on SK-OV-3 ovarian, 32.6%; in the test on IGROV1 ovarian, 61.4%; in the test with OVCAR-3 ovarian it was 38%. The growth with HS 578T breast is 34.4%; in the test on NCI/ADR-RES ovarian, 26.2%.

On to `COc1ccc(-c2cc(-c3ccc(Cl)cc3)nc(SCCCCCCC(=O)NO)n2)cc1`, for which the growth in the test on SK-MEL-2 melanoma is 87.1%; in the test on EKVX NSCLC it was 44.2%; in the test on SN12C renal, 41.3%; in the test with UO-31 renal, 11.8%; in the test with TK-10 renal it was 34.7%; in the test with ACHN renal, 16.1%. Moreover, the growth with CAKI-1 renal was 4.58% (active); in the test with A498 renal, 52%; with CCRF-CEM leukemia it was 3.36% (active); in the test with MOLT-4 leukemia, 9.33% (active); in the test on SR leukemia, 4.61% (active); in the test with RPMI-8226 leukemia, 26.5%. Moreover, the growth in the test with OVCAR-8 ovarian is 21.1%; with OVCAR-5 ovarian, 34.1%; with OVCAR-4 ovarian, 56.5%; in the test with SK-OV-3 ovarian, 20.1%; in the test on IGROV1 ovarian it was 11.1%; with OVCAR-3 ovarian it was 39%. For the same molecule, the growth with HS 578T breast was 55.5%; with NCI/ADR-RES ovarian it was 2.26% (active).

Consider `COc1ccc2c(c1)c(-c1noc(-c3cn(C)c4ncc(F)cc34)n1)cn2C`, for which the growth is 94% in the test with SK-MEL-2 melanoma; 65% in the test on EKVX NSCLC; 52.7% with SN12C renal; 85.1% in the test with UO-31 renal; 86.2% in the test on TK-10 renal; 84.4% in the test with ACHN renal. For the same molecule, the growth with CAKI-1 renal is 76.6%; with A498 renal, 65.7%; in the test with CCRF-CEM leukemia it was 99%; in the test on MOLT-4 leukemia, 87.6%; in the test with SR leukemia, 83.8%; in the test on RPMI-8226 leukemia it was 92.1%. The growth with OVCAR-8 ovarian was 63.7%; in the test with OVCAR-5 ovarian, 87.6%; in the test on OVCAR-4 ovarian, 18.4%; with SK-OV-3 ovarian it was 79.1%; in the test with IGROV1 ovarian it was 69.6%; in the test on OVCAR-3 ovarian it was 42%. The growth in the test on HS 578T breast is 91%; with NCI/ADR-RES ovarian, 68.3%.

For `Nc1cc(Cl)cc2cccnc12`, the growth was 119% in the test with SK-MEL-2 melanoma; 102% with EKVX NSCLC; 91.1% in the test with SN12C renal; 67.9% with UO-31 renal; 109% in the test on TK-10 renal; 102% with ACHN renal. For the same molecule, the growth with CAKI-1 renal is 101%; in the test on A498 renal it was 116%; in the test on CCRF-CEM leukemia it was 55.7%; in the test on MOLT-4 leukemia, 77.8%; with SR leukemia it was 94%; in the test with RPMI-8226 leukemia it was 92.9%. Also, the growth in the test on OVCAR-8 ovarian is 111%; with OVCAR-5 ovarian, 101%; in the test on OVCAR-4 ovarian, 117%; in the test with SK-OV-3 ovarian it was 95%; in the test with IGROV1 ovarian it was 126%; in the test on OVCAR-3 ovarian it was 119%. The growth with HS 578T breast is 114%; in the test on NCI/ADR-RES ovarian, 101%.

Consider `CC(C)C1=NOC(=O)C1=Cc1cn(-c2ccco2)nc1-c1ccccc1`, for which the growth in the test on SK-MEL-2 melanoma was 113%; with EKVX NSCLC it was 99.6%; with SN12C renal it was 87.4%; in the test with UO-31 renal it was 71.5%; in the test with TK-10 renal, 110%; in the test on ACHN renal, 92.3%. Also, the growth in the test on CAKI-1 renal was 73.8%; in the test on A498 renal, 98.6%; with CCRF-CEM leukemia it was 32.9%; in the test on MOLT-4 leukemia it was 20.7%; in the test with SR leukemia, -2.02% (active); in the test with RPMI-8226 leukemia it was 6.57% (active). In addition, the growth with OVCAR-8 ovarian was 80.5%; in the test with OVCAR-5 ovarian, 114%; with OVCAR-4 ovarian, 94.6%; in the test on SK-OV-3 ovarian, 102%; in the test on IGROV1 ovarian, 90.2%; in the test with OVCAR-3 ovarian, 90.6%. For the same molecule, the figures for the growth with HS 578T breast and in the test with NCI/ADR-RES ovarian were 96.1% and 98%, respectively.

For `CN(C)c1ccc(N=Nc2ccc3ccccc3c2)cc1`, the growth was 98.7% in the test on SK-MEL-2 melanoma; 83.5% in the test on EKVX NSCLC; 87% in the test with SN12C renal; 57% in the test on UO-31 renal; 91.4% in the test with TK-10 renal; 87.8% with ACHN renal. Further, the growth in the test with CAKI-1 renal was 91.4%; with A498 renal, 88.5%; in the test on CCRF-CEM leukemia it was 72%; in the test with MOLT-4 leukemia, 80.8%; with SR leukemia, 61.8%; in the test on RPMI-8226 leukemia, 79.7%. Further, the growth in the test on OVCAR-8 ovarian was 98.2%; in the test on OVCAR-5 ovarian, 104%; with OVCAR-4 ovarian, 76.7%; with SK-OV-3 ovarian, 96%; in the test on IGROV1 ovarian it was 77.8%; in the test with OVCAR-3 ovarian, 88.7%. For the same molecule, the growth in the test with HS 578T breast is 98.4%; in the test with NCI/ADR-RES ovarian, 98.1%.

Regarding `CCN(CC)c1ccc(/C=C/C=C2\NC(=O)NC2=O)cc1`, the growth in the test with SK-MEL-2 melanoma was -13.5% (active); in the test with EKVX NSCLC it was 61.5%; with SN12C renal, 47.4%; in the test on UO-31 renal it was 36.4%; in the test with TK-10 renal, 8.35% (active); with ACHN renal, 47.2%. The growth in the test on CAKI-1 renal was 16.7%; in the test with A498 renal, 22.4%; with CCRF-CEM leukemia it was 40%; with MOLT-4 leukemia, 41.1%; in the test on SR leukemia, 21.1%; with RPMI-8226 leukemia, 41%. Besides, the growth is 36% with OVCAR-8 ovarian; 58.1% in the test on OVCAR-5 ovarian; 50.5% in the test on OVCAR-4 ovarian; 29.1% in the test on SK-OV-3 ovarian; 49.7% in the test with IGROV1 ovarian; 25.5% with OVCAR-3 ovarian. For the same molecule, the growth was 50.4% in the test on HS 578T breast and 3.98% (active) in the test on NCI/ADR-RES ovarian.
